In PubChem BioAssay (NCATS):
“And” between values parts separate entries of the source, which are not always exact repeats. Identical values can stand only once. Records with an inconclusive call do not appear. The source made the active and inactive calls. Calls follow the shape of the dose curve; as a rule, active = well fitted curve in the direction sought with a large enough effect; inconclusive = small, poorly fitted or top-dose-only effect, or another doubt; inactive = no such curve, though single readings can be large; an effect the other way counts as inactive or inconclusive.

Key:
[1] = molecular target: Calcium and integrin-binding protein 1 (Homo sapiens) (UniProt Q99828); assay: Primary qHTS for Identification of Calcium Integrin Binding Protein 1 (CIB1) Competitor (AID 1508620);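 also: GST tagged CIB1 binding a fluorescein labelled alphaIIb integrin peptide tracer; top concentration of the series differs between compounds; % is scaled to controls: 0 for no effect and ±100 for the full control effect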
Chain of Calcium and integrin-binding protein 1 (Homo sapiens) (Q99828 whole entry, looked up): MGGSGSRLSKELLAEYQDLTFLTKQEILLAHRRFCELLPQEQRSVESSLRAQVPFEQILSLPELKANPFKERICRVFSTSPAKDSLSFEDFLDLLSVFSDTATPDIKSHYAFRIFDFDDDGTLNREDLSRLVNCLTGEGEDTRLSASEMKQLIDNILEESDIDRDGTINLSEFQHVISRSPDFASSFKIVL
In short: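 Fluorescence polarization competition: GST-tagged CIB1 (1 uM final) preincubated with compound 15 min at room temperature, then FITC-labelled alphaIIb peptide (100 nM final) added. After 15 min at room temperature, polarization read at Ex 480/Em 540.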

[2] = Primary qHTS for inhibitors of nuclear receptor binding SET domain protein 2 (NSD2) in an isogenic RCH-ACV NSD2 p.E1099K mutant (9B) (AID 1645876); also: potency is read from the fitted curve at half-maximal effect; nearly all actives have a fitted effect of over 70% in size
[3] = molecular target: Glutathione peroxidase 1 (Homo sapiens) (UniProt P07203); assay: Primary qHTS Assay for Inhibitors of Recombinant Selenoprotein Glutathione Peroxidase 1 (GPX1) (AID 1845191); also: nearly all actives have a fitted effect of over 65% in size
Chain of Glutathione peroxidase 1 (Homo sapiens) (P07203 whole entry, looked up): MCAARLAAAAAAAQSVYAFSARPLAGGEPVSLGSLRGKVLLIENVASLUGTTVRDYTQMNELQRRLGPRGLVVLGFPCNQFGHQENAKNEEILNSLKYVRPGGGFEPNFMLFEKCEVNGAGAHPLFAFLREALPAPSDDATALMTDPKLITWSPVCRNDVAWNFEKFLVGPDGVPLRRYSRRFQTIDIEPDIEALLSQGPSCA
In short: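 GR-coupled assay: compounds preincubated 30 min at room temperature with GPX1, then reaction started with CHP; final 10 nM GPX1, 1 mM GSH, 0.5 mM CHP, 0.5 mM NADPH, 100 nM GR, 0.01% BSA, pH 7.5 Tris buffer. NADPH fluorescence (340/450 nm) read at 0 and 15 min.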

[4] = molecular target: Phospholipid hydroperoxide glutathione peroxidase GPX4 (Homo sapiens) (UniProt P36969); assay: Primary qHTS Assay for Inhibitors of Recombinant Selenoprotein Glutathione Peroxidase 4 (GPX4) (AID 1845192); also: nearly all actives have a fitted effect of over 65% in size
Chain of Phospholipid hydroperoxide glutathione peroxidase GPX4 (Homo sapiens) (P36969 whole entry, looked up): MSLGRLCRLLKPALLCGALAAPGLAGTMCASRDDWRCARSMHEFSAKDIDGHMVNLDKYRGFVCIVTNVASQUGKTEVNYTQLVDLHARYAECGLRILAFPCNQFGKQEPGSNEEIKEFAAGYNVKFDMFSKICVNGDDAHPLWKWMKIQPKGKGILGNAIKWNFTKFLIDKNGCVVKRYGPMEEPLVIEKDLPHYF
In short: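 GR-coupled assay: recombinant GPX4 preincubated 30 min with compound at room temperature; final 200 nM GPX4, 1 mM GSH, 0.5 mM cumene hydroperoxide, 0.5 mM NADPH, 100 nM GR, 0.01% BSA, pH 7.5 Tris. NADPH fluorescence (340/450 nm) read at 0 and 15 min.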

[5] = molecular target: Luciferin 4-monooxygenase (Photinus pyralis) (UniProt P08659); assay: Primary firefly luciferase (FLuc) qHTS assay for identification of artifact compounds. (AID 1845220); conditions: outcome: dose series up to 54.1 µM unless noted; also: nearly all actives have a fitted effect of over 60% in size
In short: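 Titrated compounds were incubated 15 min at RT, protected from light, with luciferin and ATP at 10 uM; reaction started with 10 nM FLuc, luminescence imaged at 5 min, and concentration-response fitted by Hill equation.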

[6] = Primary fluorescence-based thiol-reactive (MSTI) qHTS assay for identification of artifact compounds. (AID 1845221); also: nearly all actives have a fitted effect of over 65% in size; also: potency is read from the fitted curve at half-maximal effect
In short: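 A multi-concentration qHTS design tested compounds against 4 uM MSTI, pH 7.4 phosphate-buffered saline. Plates were protected from light for 1 h at room temperature before imaging fluorescence.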

[7] = tested on: Nanoluciferase (engineered Oplophorus gracilirostris luciferase); assay: Primary Nanoluciferase (NLuc) qHTS assay for identification of artifact compounds. (AID 1845222);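 also: NLuc secreted into diluted conditioned medium of S16 cells; 0% = DMSO and -100% = no enzyme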
In short: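 qHTS format, against NLuc in S16 cell-conditioned medium. Nano-Glo substrate 1:100 was added after 15 min at room temperature. Luminescence was taken after a further 5 min.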

CRL-7250 = normal cell line; assay: Cytotoxic Profiling of Annotated Libraries Using Quantitative High-Throughput Screening (AID 1296008); conditions: Five cell lines viability, CellTiter-Glo ATP luminescence, 48-72 h; max response: stronger effect = lower value; also: nearly all actives have a fitted effect of over 60% in size; also: potency is read from the fitted curve at half-maximal effect; as to max response: % is scaled to controls: 0 for no effect and ±100 for the full control effect
In short: (§1)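 Cells exposed to compounds for 48 or 72 hr at 37 degrees Celsius. Viability read as ATP-coupled luminescence with CellTiter-Glo after 10 min at room temperature.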

HEK293 = assay: as above; conditions: Five cell lines viability, CellTiter-Glo ATP luminescence, 48-72 h; max response: stronger effect = lower value
In short: as §1

HaCat = assay: as above; conditions: Five cell lines viability, CellTiter-Glo ATP luminescence, 48-72 h; max response: stronger effect = lower value
In short: as §1

C33A = assay: Primary qHTS to identify gynecologic anti-cancer compounds using libraries of approved drugs and bioactive compounds (AID 1345084); conditions: Gynecologic cancer cell panel viability, ATPlite luminescence, 48 h; series mostly up to 57.5 µM; also: nearly all actives have a fitted effect of over 55% in size; also: potency is read from the fitted curve at half-maximal effect
In short: (§2)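 ATP-based viability (ATPlite), 1,000 cells/well, 16 h pre-incubation, 48 h compound at 37 C, 5% CO2, 15 min RT before read.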

CASKI = assay: as above; conditions: Gynecologic cancer cell panel viability, ATPlite luminescence, 48 h; series mostly up to 57.5 µM
In short: as §2

Hek293T = assay: as above; conditions: Gynecologic cancer cell panel viability, ATPlite luminescence, 48 h, control line for the selectivity index; series mostly up to 57.5 µM
In short: as §2

Tov-21-G = assay: as above; conditions: Gynecologic cancer cell panel viability, ATPlite luminescence, 48 h; series mostly up to 57.5 µM
In short: as §2

[8] = tested on: Zika virus NS2B-NS3 protease (linked construct); assay: Primary screen NINDS Rhodamine qHTS for Zika virus inhibitors (AID 1347160); also: nearly all actives have a fitted effect of over 55% in size
In short: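 In 10 mM Tris-HCl pH 8.0 containing 0.01% Tween 20, linked NS2B-NS3 protease (25 nM final) is exposed to test compounds for 15 min. Cleavage of 1.5 microM Rhodamine110 substrate is tracked by fluorescence over 15 min.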

KB-3-1 = assay: Cytotoxic Profiling of Annotated Libraries Using Quantitative High-Throughput Screening (AID 1296008); conditions: Five cell lines viability, CellTiter-Glo ATP luminescence, 48-72 h; max response: stronger effect = lower value; also: nearly all actives have a fitted effect of over 60% in size; also: potency is read from the fitted curve at half-maximal effect; as to max response: % is scaled to controls: 0 for no effect and ±100 for the full control effect
In short: as §1

OV90 = assay: Primary qHTS to identify gynecologic anti-cancer compounds using libraries of approved drugs and bioactive compounds (AID 1345084); conditions: Gynecologic cancer cell panel viability, ATPlite luminescence, 48 h; series mostly up to 57.5 µM; also: nearly all actives have a fitted effect of over 55% in size; also: potency is read from the fitted curve at half-maximal effect
In short: as §2

PA-1 = assay: as above; conditions: Gynecologic cancer cell panel viability, ATPlite luminescence, 48 h; series mostly up to 57.5 µM
In short: as §2

Tov112D = assay: as above; conditions: Gynecologic cancer cell panel viability, ATPlite luminescence, 48 h; series mostly up to 57.5 µM
In short: as §2

Es-2 = assay: as above; conditions: Gynecologic cancer cell panel viability, ATPlite luminescence, 48 h; series mostly up to 57.5 µM
In short: as §2

C[C@@]1(CO)[C@H](O)CC[C@@]2(C)[C@H]1CC[C@H]1C[C@@H]3C[C@@]12CC[C@]3(O)CO
active: Potency [2] 3190 nM | Potency (HEK293) 2550 nM | Potency (HaCat) 9040 nM
inactive: Potency [1] | Potency [3] | Potency [4] | outcome [5] | Potency [6] | Potency [7] | max response (CRL-7250) -2.86% | Potency (C33A) | Potency (CASKI) | Potency (Hek293T) | Potency (Tov-21-G)

C=C1[C@@H](C)[C@H]2[C@H](Cc3ccccc3)NC(=O)[C@]23[C@H](OC(C)=O)/C=C/[C@](C)(O)C(=O)[C@@H](C)C/C=C/[C@H]3[C@@H]1O
active: Potency [2] 728 nM | Potency (CRL-7250) 259 nM | Potency (HEK293) 731 nM | Potency (HaCat) 23100 nM | Potency (KB-3-1) 2590 nM | Potency (OV90) 1260 nM | Potency (PA-1) 1780 nM
inactive: Potency [8] | Potency [1] | Potency [3] | outcome [5] | Potency [6] | Potency [7] | Potency (C33A) | Potency (CASKI) | Potency (Hek293T) | Potency (Tov112D)

CCC1=CC2CN3CCc4c([nH]c5ccccc45)[C@@](C(=O)OC)(C2)[C@@H]13
inactive: Potency [8] | Potency [1] | Potency [3] | outcome [5] | Potency [7] | max response (CRL-7250) -21.4% | max response (HEK293) -6.65% | max response (HaCat) -7.15% | Potency (C33A) | Potency (CASKI) | Potency (Es-2) | Potency (Hek293T) | Potency (OV90) | Potency (PA-1) | Potency (Tov-21-G) | Potency (Tov112D)

CC1=C[C@H]2O[C@@H]3[C@H](O)[C@@H](O)[C@](C)([C@@]2(CO)C[C@@H]1O)[C@]31CO1
inactive: Potency [8] | Potency [1] | Potency [3] | Potency [4] | Potency [6] | Potency [7]
active: Potency [2] 728 nM | Potency (CRL-7250) 5800 nM | Potency (HEK293) 1300 nM | Potency (HaCat) 7310 nM | Potency (KB-3-1) 1460 nM | Potency (C33A) 10000 nM | Potency (CASKI) 11200 nM | Potency (Es-2) 10000 nM | Potency (Hek293T) 2820 nM | Potency (OV90) 8910 nM | Potency (PA-1) 3980 nM | Potency (Tov-21-G) 10000 nM

C[C@]12CC[C@H](O)C[C@H]1CC[C@@H]1[C@@H]2[C@H](O)C(=O)[C@]2(C)[C@@H](c3ccc(=O)oc3)CC[C@]12O
inactive: Potency [8] | Potency [1] | Potency [3] | Potency [4] | outcome [5] | Potency [6] | Potency [7]
active: Potency [2] 20.5 nM | Potency (CRL-7250) 41.1 nM | Potency (HEK293) 32.6 nM | Potency (HaCat) 130 nM | Potency (KB-3-1) 46.1 nM | Potency (CASKI) 398 nM | Potency (Es-2) 89.1 nM | Potency (OV90) 282 nM | Potency (PA-1) 79.4 nM

CC[C@@]1(O)C(=O)OCc2c1cc1n(c2=O)Cc2cc3c(OC)cccc3nc2-1
active: Potency [2] 7.1 nM | Potency (CRL-7250) 5080 nM | Potency (HEK293) 50.8 nM | Potency (HaCat) 114 nM | Potency (KB-3-1) 1280 nM | Potency (C33A) 631 nM | Potency (Hek293T) 1580 nM | Potency (OV90) 1120 nM | Potency (PA-1) 89.1 nM | Potency (Tov-21-G) 5620 nM | Potency (Tov112D) 224 nM
inactive: Potency [8] | Potency [1] | Potency [3] | Potency [4] | outcome [5] | Potency [6] | Potency [7]

CCCCN1[C@@H]2CC[C@H]1CC(OC(c1ccc(F)cc1)c1ccc(F)cc1)C2 (stereo partly specified)
active: Potency [2] 12900 nM | Potency (HEK293) 23100 nM | Potency (C33A) 22400 nM | Potency (OV90) 12600 nM | Potency (PA-1) 14100 nM
inactive: Potency [8] | Potency [1] | Potency [3] | Potency [4] | Potency [6] | Potency [7] | max response (CRL-7250) -21.5% | max response (HaCat) -29% | Potency (Tov-21-G)

C[C@H]1C/C=C/[C@H]2[C@@H]3O[C@]3(C)[C@@H](C)[C@H]3[C@H](Cc4ccccc4)NC(=O)[C@]32OC(=O)O/C=C/[C@@](C)(O)C1=O
active: Potency [2] 632 nM | Potency (CRL-7250) 632 nM | Potency (HEK293) 399 nM | Potency (HaCat) 796 nM | Potency (KB-3-1) 563 nM | Potency (PA-1) 2510 nM | Potency (Tov112D) 3160 nM
inactive: Potency [8] | Potency [1] | Potency [3] | Potency [4] | outcome [5] inactive [at 25.7 µM] | Potency [6] | Potency [7] | Potency (C33A) | Potency (CASKI) | Potency (Es-2) | Potency (OV90)

CCC1NC(=O)C2C(Cl)C(Cl)CN2C(=O)C(CC)NC(=O)CC(c2ccccc2)NC(=O)C(CO)NC1=O (stereo unspecified)
inactive: Potency [1] | Potency [3] | Potency [4] | outcome [5] | Potency [7] | max response (CRL-7250) 2.35% | max response (HEK293) -1.56% | outcome (HaCat) | Potency (C33A) | Potency (CASKI) | Potency (Es-2) | Potency (Hek293T) | Potency (OV90) | Potency (PA-1) | Potency (Tov112D)
active: Potency [6] 2320 nM

C[C@H]1CCC/C=C/C2C[C@H](O)C[C@H]2[C@H](O)/C=C/C(=O)O1 (stereo partly specified)
inactive: Potency [8] | Potency [1] | Potency [3] | Potency [4] | outcome [5] | Potency [6] | Potency [7]
active: Potency [2] 163 nM and 332 nM | Potency (CRL-7250) 51.7 nM | Potency (HEK293) 580 nM | Potency (HaCat) 184 nM | Potency (C33A) 631 nM | Potency (CASKI) 1000 nM | Potency (Es-2) 316 nM | Potency (Hek293T) 891 nM | Potency (OV90) 316 nM | Potency (PA-1) 316 nM | Potency (Tov-21-G) 1000 nM | Potency (Tov112D) 891 nM
